In assay [1] the test system is Plasmodium falciparum Sir2 (PF13_0152, Sir2A). In words: Plasmodium falciparum Sir2A binding compounds – biochemical, small-molecule microarray, 635 nm fluorescence, primary screen (AID 1098).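 Further: score merges spot fluorescence intensity with its signal-to-noise ratio.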 The settings on record: fluorescence 635 nm, higher = more signal.
Assay [2] is described as follows: probe aDKK1 binding to arrayed compounds – biochemical, biotinylated probe, 635/667 nm fluorescence, primary screen (AID 1099).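 Further: score merges 667nm spot fluorescence with signal to noise across triplicate slides.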 Conditions: small-molecule microarray, higher = more signal.
Assay [3] is described as follows: probe aCHRDL2 binding to arrayed compounds – biochemical, biotinylated probe, 635/667 nm fluorescence, primary screen (AID 1100). The settings on record: small-molecule microarray, higher = more signal.
Assay [4] in a line: change in splice reporter luminescence, either direction, cell-based, HEK293, spliceosome inhibition project, primary screen (AID 1101).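 Further: HEK293 cells carrying a splicing-competent luciferase reporter gene; test concentration not given here.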 The settings on record: HEK293 splicing luciferase reporter, 24 h, higher = more signal, called active from +8 up or from −8 down. (In general: A reporter such as luciferase makes a cellular process visible.)
The target of assay [5] is Fibroblast growth factor 10 (Homo sapiens) (UniProt O15520). In words: compounds binding fibroblast growth factor 10 – biochemical, small-molecule microarray, 635 nm fluorescence, primary screen (AID 1102). Conditions: FGF10 binding, fluorescence 635 nm, higher = more signal.
In assay [6] the test system is glycogen synthase kinase-3 (GSK3A per assay name; protocol says GSK3B). In words: compounds binding glycogen synthase kinase-3 – biochemical, small-molecule microarray, 635 nm fluorescence, GSK3A, primary screen (AID 1103). Further: the record names both GSK3A and GSK3B. Conditions: fluorescence 635 nm, higher = more signal.
In assay [7] the target is Epidermal growth factor receptor (Homo sapiens) (UniProt P00533). In words: compounds binding epidermal growth factor receptor – biochemical, small-molecule microarray, 635 nm fluorescence, primary screen (AID 1104).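 Further: score merges 667 nm emission intensity with spot signal to noise over triplicate slides.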 Conditions: EGFR binding, higher = more signal.
Assay [8] concerns the target Follistatin-related protein 3 (Homo sapiens) (UniProt O95633). Put plainly: compounds binding follistatin-related protein 3 – biochemical, small-molecule microarray, 635 nm fluorescence, primary screen (AID 1105).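 Further: score merges emission near 667 nm and signal to noise per printed spot across three slides.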 Conditions: FSTL3 binding, higher = more signal.
The target of assay [9] is Dickkopf-related protein 1 (Homo sapiens) (UniProt O94907). In words: small molecules binding DKK1 protein – biochemical, small-molecule microarray, 635 nm fluorescence scan, primary screen (AID 1106).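 Further: score merges emission near 667 nm with signal to noise over three replicate slides.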 The settings on record: higher = more signal.
Assay [10] has as its system Inhibin beta A chain (activin A). In words: small molecules binding activin A – biochemical, small-molecule microarray, 635 nm fluorescence scan, primary screen (AID 1107).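 Further: mouse activin A protein probed at 4.33 µg/mL on printed slides; score merges bound-protein fluorescence near 667 nm with spot signal-to-noise.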 Conditions: INHBA, higher = more signal.
For assay [11], the system named is Human papillomavirus type 1a protein E7 (residues 44-93). In words: small molecules binding HPV E7 44-93 – biochemical, small-molecule microarray, residues 44-93, 635 nm fluorescence, primary screen (AID 1108).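 Further: E7 fragment applied at 1 µg/mL in TBST for 1 h at 4 C; score combines spot fluorescence with its signal to noise ratio.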 Conditions: fluorescence 635 nm, higher = more signal.
Assay [12] is described as follows: hepatitis C replication reporter changes, two-sided – Huh7 cells, luciferase reporter, HCV replication inhibitor project, primary screen (AID 1109).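 Further: huh7 hepatoma cells harbouring a luciferase neomycin HCV replicon reporter; luciferase luminescence as measure of HCV replicon replication; test concentration not given here.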 Conditions: Huh7 HCV replicon luciferase reporter, 48 h; higher = more signal.
Assay [13] has as its target Left-right determination factor 2 (Homo sapiens) (UniProt O00292). In words: small molecules binding LEFTY2 protein – biochemical, small-molecule microarray, 635 nm fluorescence scan, primary screen (AID 1110). The settings on record: higher = more signal.
Assay [14] concerns the target Calmodulin-1 (Homo sapiens) (UniProt P0DP23). Put plainly: small molecules binding calmodulin-1 with EGTA – biochemical, small-molecule microarray, Cy5-labelled CALM1, profiling panel (AID 1111).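 Further: labelled calmodulin applied in Tris saline Tween buffer holding calcium plus EGTA and DTT.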 Conditions: Cy5-CALM1 binding fluorescence, higher = more signal.
Assay [15] shares this target. In words: small molecules binding Ca-loaded calmodulin-1 – biochemical, small-molecule microarray, Cy5-labelled CALM1, plus calcium, artefact control for SMM control-protein annotation, profiling panel (AID 1112).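 Further: score merges spot fluorescence with signal to noise from triplicate slides.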 Conditions: Cy5-CALM1 binding fluorescence, higher = more signal.
Assay [16] in a line: probe aWnt5a binding to arrayed compounds – biochemical, biotinylated probe, 635/667 nm fluorescence, primary screen (AID 1113).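 Further: score merges 667 nm fluorescence intensity with signal-to-noise per printed feature.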 The settings on record: small-molecule microarray, higher = more signal.
Assay [17] is described as follows: probe aShh binding to arrayed compounds – biochemical, biotinylated probe, 635/667 nm fluorescence, primary screen (AID 1114).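 Further: probe is biotin-labelled aShh protein from a stem cell growth factor screen; measures binding of labelled protein to compounds printed on the slide; score merges feature fluorescence at 667 nm with signal-to-noise.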 The settings on record: small-molecule microarray, higher = more signal.
Assay [18] can be described thus: probe aNog binding to arrayed compounds – biochemical, biotinylated probe, 635/667 nm fluorescence, primary screen (AID 1115).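 Further: probe is biotinylated aNog protein used at 0.15 µg/mL for 1 h at 4 C; z-score combines 667 nm fluorescence of each spot with its signal to noise.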 The settings on record: small-molecule microarray, higher = more signal.
For assay [19], the target named is Torsin-1A-interacting protein 1 (Homo sapiens) (UniProt Q5JTV8). Put plainly: compound microarray binding of lysate hLAP1 – cell lysate, small-molecule microarray, COS7 lysate, 635/667 nm fluorescence, primary screen (AID 1116). Conditions: 635 nm fluorescence, higher = more signal.
For assay [20], the target named is Alpha-bungarotoxin (Bungarus multicinctus) (UniProt P60615). Put plainly: compounds binding labelled alpha-BTX control protein – biochemical, small-molecule microarray, Alexa647 label, 635/667 nm fluorescence, artefact control for SMM control protein annotation, profiling panel (AID 1117). Conditions: alpha-BTX-A647 binding fluorescence, higher = more signal.

SMILES strings stand for the structures. Activity calls are given as the source filed them.

Sequence of Epidermal growth factor receptor (Homo sapiens) (P00533 whole entry, looked up): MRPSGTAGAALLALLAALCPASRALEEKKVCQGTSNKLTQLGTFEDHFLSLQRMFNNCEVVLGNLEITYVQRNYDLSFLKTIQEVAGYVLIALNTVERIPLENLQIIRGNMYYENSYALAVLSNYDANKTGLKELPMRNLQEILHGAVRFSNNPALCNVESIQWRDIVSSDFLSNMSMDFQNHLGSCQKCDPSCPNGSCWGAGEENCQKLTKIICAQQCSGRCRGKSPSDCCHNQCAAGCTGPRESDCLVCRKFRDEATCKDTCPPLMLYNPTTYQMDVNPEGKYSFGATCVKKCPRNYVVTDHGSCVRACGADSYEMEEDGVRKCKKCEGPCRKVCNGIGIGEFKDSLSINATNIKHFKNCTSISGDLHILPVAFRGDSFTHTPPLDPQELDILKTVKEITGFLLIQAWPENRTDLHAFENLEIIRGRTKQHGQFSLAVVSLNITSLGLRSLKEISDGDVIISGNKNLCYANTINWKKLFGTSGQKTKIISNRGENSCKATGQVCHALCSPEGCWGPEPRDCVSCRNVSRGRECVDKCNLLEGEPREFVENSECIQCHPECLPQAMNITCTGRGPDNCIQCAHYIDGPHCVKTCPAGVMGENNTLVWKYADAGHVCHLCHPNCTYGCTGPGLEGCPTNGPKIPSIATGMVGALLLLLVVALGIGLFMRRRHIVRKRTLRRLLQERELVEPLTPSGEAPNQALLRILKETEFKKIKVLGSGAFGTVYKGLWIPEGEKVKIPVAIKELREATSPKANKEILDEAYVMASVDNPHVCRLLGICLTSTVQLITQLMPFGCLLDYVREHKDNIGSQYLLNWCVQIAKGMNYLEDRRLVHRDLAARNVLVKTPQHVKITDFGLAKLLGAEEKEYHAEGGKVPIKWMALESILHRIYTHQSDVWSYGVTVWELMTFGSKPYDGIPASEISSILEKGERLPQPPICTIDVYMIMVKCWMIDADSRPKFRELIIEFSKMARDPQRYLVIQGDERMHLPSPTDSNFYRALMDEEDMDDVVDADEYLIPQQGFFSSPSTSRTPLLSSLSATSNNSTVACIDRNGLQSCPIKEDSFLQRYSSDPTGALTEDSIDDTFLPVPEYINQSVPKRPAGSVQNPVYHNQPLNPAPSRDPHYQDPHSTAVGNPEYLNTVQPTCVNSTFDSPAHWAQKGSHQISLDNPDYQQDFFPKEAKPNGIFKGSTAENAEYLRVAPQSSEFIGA
Sequence of Left-right determination factor 2 (Homo sapiens) (O00292 whole entry, looked up): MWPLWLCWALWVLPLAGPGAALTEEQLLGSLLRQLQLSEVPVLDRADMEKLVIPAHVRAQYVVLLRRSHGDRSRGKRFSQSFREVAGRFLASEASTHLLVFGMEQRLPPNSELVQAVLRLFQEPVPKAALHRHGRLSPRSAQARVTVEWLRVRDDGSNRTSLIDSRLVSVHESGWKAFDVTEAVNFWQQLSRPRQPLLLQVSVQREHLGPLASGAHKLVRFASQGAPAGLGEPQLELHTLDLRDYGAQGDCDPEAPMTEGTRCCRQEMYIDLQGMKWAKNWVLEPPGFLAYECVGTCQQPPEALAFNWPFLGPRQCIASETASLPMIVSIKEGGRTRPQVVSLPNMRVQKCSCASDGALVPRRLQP
Sequence of Dickkopf-related protein 1 (Homo sapiens) (O94907 whole entry, looked up): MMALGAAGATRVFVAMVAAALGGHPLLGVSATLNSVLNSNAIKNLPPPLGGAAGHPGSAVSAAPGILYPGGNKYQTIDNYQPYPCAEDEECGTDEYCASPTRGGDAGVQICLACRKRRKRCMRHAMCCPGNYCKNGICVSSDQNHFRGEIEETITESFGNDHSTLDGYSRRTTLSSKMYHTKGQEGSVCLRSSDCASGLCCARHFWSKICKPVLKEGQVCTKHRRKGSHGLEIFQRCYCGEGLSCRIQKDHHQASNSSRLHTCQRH
Sequence of Torsin-1A-interacting protein 1 (Homo sapiens) (Q5JTV8 whole entry, looked up): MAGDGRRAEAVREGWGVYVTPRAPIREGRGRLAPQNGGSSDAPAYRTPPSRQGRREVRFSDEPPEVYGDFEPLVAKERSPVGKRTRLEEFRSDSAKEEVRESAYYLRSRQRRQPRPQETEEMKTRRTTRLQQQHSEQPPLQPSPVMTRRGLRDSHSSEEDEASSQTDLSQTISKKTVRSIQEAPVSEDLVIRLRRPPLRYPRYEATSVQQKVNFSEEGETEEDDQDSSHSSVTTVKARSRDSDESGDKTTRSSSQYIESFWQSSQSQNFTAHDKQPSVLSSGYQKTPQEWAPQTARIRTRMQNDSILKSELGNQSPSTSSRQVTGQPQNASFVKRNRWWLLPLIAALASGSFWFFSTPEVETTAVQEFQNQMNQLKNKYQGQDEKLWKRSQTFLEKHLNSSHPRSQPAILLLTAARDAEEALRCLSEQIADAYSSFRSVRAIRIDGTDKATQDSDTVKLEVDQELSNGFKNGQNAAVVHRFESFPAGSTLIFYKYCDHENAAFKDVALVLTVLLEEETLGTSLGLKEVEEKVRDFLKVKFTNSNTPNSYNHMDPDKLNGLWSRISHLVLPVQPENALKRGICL
Sequence of Follistatin-related protein 3 (Homo sapiens) (O95633 whole entry, looked up): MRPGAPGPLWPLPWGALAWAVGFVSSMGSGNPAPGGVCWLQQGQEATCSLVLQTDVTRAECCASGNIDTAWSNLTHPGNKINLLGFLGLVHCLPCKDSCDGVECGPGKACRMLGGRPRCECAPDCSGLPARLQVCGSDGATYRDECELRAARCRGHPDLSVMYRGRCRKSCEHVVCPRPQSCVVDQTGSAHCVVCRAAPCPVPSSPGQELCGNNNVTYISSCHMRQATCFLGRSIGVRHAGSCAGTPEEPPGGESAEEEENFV
Sequence of Alpha-bungarotoxin (Bungarus multicinctus) (P60615 whole entry, looked up): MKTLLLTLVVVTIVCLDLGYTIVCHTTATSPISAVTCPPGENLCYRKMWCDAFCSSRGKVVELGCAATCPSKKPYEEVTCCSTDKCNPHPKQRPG
Sequence of Fibroblast growth factor 10 (Homo sapiens) (O15520 whole entry, looked up): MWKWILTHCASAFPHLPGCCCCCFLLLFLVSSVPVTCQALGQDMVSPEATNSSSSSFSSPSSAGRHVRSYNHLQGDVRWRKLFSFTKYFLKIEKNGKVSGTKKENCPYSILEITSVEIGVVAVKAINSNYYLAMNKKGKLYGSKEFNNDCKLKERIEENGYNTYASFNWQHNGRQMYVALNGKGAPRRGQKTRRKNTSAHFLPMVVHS

`CO[C@H]1O[C@H](CO)[C@@H](OC(=O)Nc2ccc(C(F)(F)F)cc2)[C@H](OC(=O)Nc2ccc3c(c2)OCO3)[C@@H]1OC(=O)Nc1ccc2c(c1)OCO2`: the composite z-score came out at 1.06 in assay [1]; 0.346 in assay [2]; 0.284 in assay [3]; 1.41 in assay [5]; 1.2 in assay [6]; 0.587 in assay [7]. Besides, the composite z-score is 0.527 in [8]; 0.711 in assay [9]; 0.543 in [10]; 0.335 in assay [11]; 0.819 in assay [13]; 0.784 in assay [14]. The composite z-score in assay [15] was -0.764; in [16] it was 0.101; in assay [17], 0.221; in assay [18] it was 1.71; in [19] it was 1.34; in assay [20], 0.943. Also, the results for the z-score in assay [4] and in [12] were -1.29 (inactive) and -2.44, respectively.
In the case of `O=C1OCCC/C=C\[C@H]2OC34C=CCN(Cc5ccccc5)C(=O)[C@H]3N(CCCO)C(=O)[C@@H]4C12` (stereo not given in full), the composite z-score in assay [1] is 1.26; in [2] it was -0.0379; in [3], 0.794; in assay [5] it was -0.967; in assay [6] it was -0.972; in assay [7] it was -1.55. The composite z-score in [8] is -1.57; in [9], -1.66; in assay [10], -0.583; in [11] it was 0.0636; in [13] it was -2.09; in assay [14], -0.537. Moreover, the composite z-score in [15] was 0.464; in [16] it was -0.178; in [17], -0.16; in [18], -0.244; in assay [19], 1.82; in [20] it was -0.972. Besides, the z-score in assay [4] is 0.422 (inactive); in [12], -0.779.
As to `COc1ccc(C(O)C2C=CC3C(=O)N(Cc4ccccc4)C(=O)C3N2n2cnnc2)cc1OCc1ccccc1` (stereo not given), the composite z-score in assay [1] is 0.504; in assay [2] it was -0.0756; in assay [3], 0.432; in assay [5], -0.245; in assay [6], 0.332; in [7], -0.283. The composite z-score in assay [8] is 0.308; in [9], -0.192; in assay [10], 0.586; in assay [11] it was 0.958; in assay [13] it was -0.355; in assay [14] it was 0.0367. Besides, the composite z-score in [15] is -0.485; in [16] it was -0.096; in assay [17], -0.18; in assay [18] it was 0.393; in [19], 0.383; in assay [20] it was 0.161. Besides, the z-score was -1.91 (inactive) in [4] and -1.04 in assay [12].
Turning to `C=CCOC(=O)[C@H]1[C@@H]2C(=O)O[C@@H](c3ccccc3)[C@@H](c3ccccc3)N2[C@@H](c2ccc(OCCOC(=O)[C@H]3C[C@H]4C(=O)N[C@@H](CCCCNC(C)=O)C(=O)N4[C@H]3c3cccc(OCCO)c3)cc2)[C@]12C(=O)Nc1ccccc12`, the composite z-score in assay [1] was 1.42; in [2], -0.194; in assay [3], 0.285; in assay [5], 1.31; in [6], 1.32; in assay [7], 0.674. Moreover, the composite z-score is 0.775 in assay [8]; 0.824 in [9]; 0.134 in assay [10]; 1.36 in assay [11]; 0.578 in assay [13]; 2.53 in [14]. The composite z-score is -0.0073 in [15]; -0.101 in [16]; 0.13 in assay [17]; 0.0588 in [18]; 1.22 in [19]; 0.977 in assay [20]. Besides, the results for the z-score in assay [4] and in [12] were 0.29 (inactive) and -1.47, respectively.
Turning to `C=CCOC(=O)[C@@H]1[C@H]2C(=O)O[C@H](c3ccccc3)[C@H](c3ccccc3)N2[C@H](c2ccc(OCCOC(=O)[C@@H]3C[C@@H]4C(=O)NCC(=O)N4[C@@H]3c3ccc(O)cc3)cc2)[C@@]12C(=O)Nc1ccc(I)cc12`, the composite z-score in assay [1] was 0.924; in assay [2] it was -0.485; in [3] it was -0.201; in assay [5] it was 0.912; in [6], 1.29; in [7], 0.715. The composite z-score in assay [8] is 1.22; in assay [9], 0.82; in [10] it was 0.0932; in assay [11] it was 0.403; in assay [13], 0.902; in assay [14] it was 1.2. For the same molecule, the composite z-score in assay [15] is 0.499; in [16], -0.101; in assay [17], 0.0796; in assay [18] it was -0.175; in assay [19], 1.4; in assay [20] it was 0.872. Also, the z-score in assay [4] is -0.603 (inactive); in [12], -1.29.
On to `COC(=O)[C@@]1(CCS(=O)(=O)c2ccccc2)N=C(c2ccc(OCCCO)cc2)O[C@H]1c1ccccc1CN=[N+]=[N-]`, for which the composite z-score in assay [1] came out at 1.21; in assay [2], 1.11; in assay [3] it was 1.2; in assay [5] it was 0.336; in assay [6] it was 1.24; in assay [7], 0.143. For the same molecule, the composite z-score was 1.01 in assay [8]; -0.0332 in [9]; 0.799 in [10]; 0.797 in assay [11]; -0.343 in assay [13]; 1.72 in assay [14]. Further, the composite z-score was 0.373 in [15]; -0.0539 in assay [16]; 0.0469 in assay [17]; 0.647 in assay [18]; 1.13 in [19]; 0.829 in [20]. Further, the z-score was 0.362 (inactive) in assay [4] and -2.38 in assay [12].

Source of the values: PubChem BioAssay.
